For 46 compounds, B-score results are on record in PubChem BioAssay AID641 (Vanderbilt High Throughput Screening Facility, 2007).

Out of some 58,000 compounds screened, about 3,400 (5.9%) were called active.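 Rule for the calls: active = luminescence count or its row- and column-corrected plate score outside the 99.7% band of the plate's sample wells, on either side; inactive = the rest.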 Shown is part of a subset that was picked to be rich in actives.

Chain of D(1A) dopamine receptor (Homo sapiens) (P21728 whole entry, looked up): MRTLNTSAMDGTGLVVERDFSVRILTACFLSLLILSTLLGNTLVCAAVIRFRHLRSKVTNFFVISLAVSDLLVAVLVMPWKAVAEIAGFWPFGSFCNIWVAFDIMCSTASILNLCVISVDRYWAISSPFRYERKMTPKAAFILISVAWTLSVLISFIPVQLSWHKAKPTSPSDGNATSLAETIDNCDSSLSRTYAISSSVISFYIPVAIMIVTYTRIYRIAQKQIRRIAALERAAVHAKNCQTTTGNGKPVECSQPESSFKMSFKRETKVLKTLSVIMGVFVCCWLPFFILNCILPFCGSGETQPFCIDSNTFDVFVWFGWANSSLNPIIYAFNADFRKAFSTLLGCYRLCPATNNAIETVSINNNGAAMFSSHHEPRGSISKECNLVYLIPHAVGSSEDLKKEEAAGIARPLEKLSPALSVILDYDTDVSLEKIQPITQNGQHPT

The assay has as its target D(1A) dopamine receptor (Homo sapiens) (UniProt P21728). Put plainly: D1 CRE-luciferase signal change, two-sided – cell-based, HEK293 D1, dopamine EC30, D1 allosteric modulator project, primary screen (AID 641). The conditions noted are these: dopamine EC30 potentiation, at 10 µM, actives deviate in either direction.
For the compound `CC1CCC(NC(=O)c2ccc(N3CCCC3=O)cc2)CC1` (stereo unspecified), the B-score was -0.328 (inactive). Then `CC1(C)Cc2ccccc2-c2nc(CN3CCOCC3)[nH]c(=O)c21`, with 11.8 (active).

With `Cc1nc(SC(C)C)[nH]c(=O)c1Cc1ccccc1`, the B-score was 0.348 (inactive). In the case of `CN1CCN(c2ccc(NC(=O)COc3ccc(Cl)cc3Cl)cc2)CC1`, the B-score is -5.29 (active).

In the case of `CCOc1ccc(Cn2c(SCCCCC#N)nc3c2c(=O)n(C)c(=O)n3C)cc1OCC`, the B-score was 10.1 (active). Next, `Cc1cccc(NC(=O)COc2ccc(Br)cc2C)n1`: 0.787 (inactive); `Cc1nc2sc(C(c3ccco3)N3CCC4(CC3)OCCO4)c(O)n2n1` (stereo unspecified): -0.00625 (inactive). Next, `O=C(NCc1ccc2c(c1)OCO2)C1CCCN(S(=O)(=O)c2cccs2)C1` (stereo unspecified): -0.0139 (inactive). Then `Cc1occc1C(=O)N1CCCc2ccccc21`, with 0.259 (inactive); and `Nc1ccc(-c2nnc(-c3ccc(-c4ccccc4)cc3)o2)cc1`, with -0.481 (inactive).

As for `Oc1ccc(Cl)cc1/C=N/c1nc2ccccc2[nH]1`, the B-score is 1.49 (inactive). As to `CCN1CCCC1CNc1ncnc2c1[nH]c1ccc(F)cc12` (stereo unspecified), the B-score is -0.311 (inactive). Then `COc1cc(NC(=O)N2CCOCC2)cc(OC)c1`, with 4.92 (active); and `CCn1nc(NC(=O)c2ccco2)c2cc3ccc(C)cc3nc21`, with 0.36 (inactive). Then `CCn1c(Cc2ccccc2)nnc1SCC(=O)Nc1ccccc1`, with -0.326 (inactive); and `COc1ccc(-c2n[nH]c(C)c2-c2ccc(OC)c(OC)c2)c(O)c1`, with 2.72 (active); and `COc1ccc(NC(=O)C2CCCN(S(=O)(=O)c3cccc4cccnc34)C2)cc1` (stereo unspecified), with -1.11 (inactive). Then `O=S(=O)(NCCNS(=O)(=O)c1ccccc1)c1ccccc1`, with 0.231 (inactive).

For the compound `CCOc1cc(-c2noc(CCC(=O)N3CCOCC3)n2)ccc1OC`, the B-score is 13.7 (active). Next, `COc1ccccc1Oc1ccc(S(=O)(=O)Nc2cccnc2)cc1`: -1.35 (inactive).

On to `CS(=O)(=O)N(C(=O)NC(=O)NC1CCS(=O)(=O)C1)C1CCCCC1` (stereo unspecified), for which the B-score is -3.24 (active).

In the case of `CCC(C)NC(=O)N[C@@H](CCSC)C(=O)O` (stereo partly specified), the B-score is -0.322 (inactive).

For the compound `CN(C)Cc1c(O)ccc2occ(C(O)c3ccccc3)c12` (stereo unspecified), the B-score is 0 (inactive). On to `COc1ccc(CCNC(=O)CCCCn2c(=O)[nH]c3ccccc3c2=O)cc1OC`, for which the B-score was 0.358 (inactive). As for `CCOc1ccc(Cn2nnc(C(=O)NCc3ccccc3)c2N)cc1`, the B-score was 0.835 (inactive). Next, `CCS(=O)(=O)NCCc1ccc(OC)c(OC)c1`: 0.864 (inactive); `Cc1nnc2sc(-c3ccco3)nn12`: 0.854 (inactive). Then `O=C(Nc1c(Cl)cccc1Cl)C1CCC1`, with -0.785 (inactive); and `CCn1c(SCCC(C)C)nnc1-c1c[nH]c2ccccc12`, with -1.04 (inactive); and `Cc1ccc(C2CC(c3cccc(Br)c3)n3nc(N)nc3N2)cc1` (stereo unspecified), with 9.49 (active). Then `CCN1CCN(C(=O)c2ccccc2N(C)S(=O)(=O)c2ccc(C)cc2)CC1`, with 0.228 (inactive). `O=C(CN1C(=O)c2ccccc2S1(=O)=O)N1CCc2ccccc21`: the B-score was -3.68 (active). As to `COc1nc(OC)nc(N(C)CCO)n1`, the B-score is 0.849 (inactive). `COc1ccccc1NC1=NC(c2ccc(Cl)cc2)N=C(N)N1` (stereo unspecified): the B-score is -3.3 (inactive). In the case of `COc1ccc(-c2noc(-c3cccc(OC)c3OC)n2)cc1OC`, the B-score was -0.715 (inactive). Next, `COc1ccc(C(=O)NCCc2ccc(S(N)(=O)=O)cc2)cc1OC`: -0.0032 (inactive); `CCOc1ccc(Nc2oc(Cc3ccccc3)nc2C#N)cc1`: 3.11 (active); `Cc1nonc1NC(=O)c1ccccc1Br`: -0.0424 (inactive). Then `CC1(C)CC(=O)C=C(NC2CC(C)(C)NC(C)(C)C2)C1`, with -0.998 (inactive).

In the case of `CCOC(=O)C1CCc2nc3ccccc3c(=O)n21` (stereo unspecified), the B-score is -0.327 (inactive). Take `O=c1c2ccccc2oc2nc3n(c(=O)c12)CCCS3`: the B-score was 0.013 (inactive). For `CCCN1C(=O)C(NC(C)=O)c2cc(OC)ccc21` (stereo unspecified), the B-score was 0.478 (inactive).

On to `N#C/C(=C1\CCCN1)c1nc(-c2ccccc2)cs1`, for which the B-score is -1.24 (inactive).

With `COc1ccc(-c2ccc(Nc3ccc(S(=O)(=O)N4CCCC4)cc3)nn2)cc1OC`, the B-score is 1.72 (inactive).

Take `COc1ccc(C2/C(=C(/O)c3ccccc3)C(=O)C(=O)N2c2ncccn2)cc1OC` (stereo unspecified): the B-score was -0.0203 (inactive). Then `COC(=O)c1cnn2c(C(F)(F)F)cc(-c3ccco3)nc12`, with 1.18 (inactive).
